Source: PubChem BioAssay (NCI)
The panel holds about 83,000 compounds, 20% with a hit somewhere; the sample as a whole holds those more often.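 Treatment: one concentration, 48 hours, 96-well format. Scoring: percent growth, with anything below 10 considered active.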 Unmarked numbers belong to inactive results. The source made the active and inactive calls.

Experiments:
Test in all cases: NCI-60 one-dose screen, 48 h (100 = growth as untreated, 0 = no growth, -100 = all killed)
Details in all cases: 10 µM unless noted
[1] = tested on: HCT-15 colon
[2] = tested on: HT29 colon
[3] = tested on: SNB-75 CNS
[4] = tested on: SNB-19 CNS
[5] = tested on: U251 CNS
[6] = tested on: PC-3 prostate
[7] = tested on: SK-MEL-5 melanoma
[8] = tested on: UACC-62 melanoma
[9] = tested on: LOX IMVI melanoma
[10] = tested on: SK-MEL-28 melanoma

## N#Cc1c2cccnc2c2nnc3cc(Cl)c(Cl)cc3n12
[1]
  growth: 1.83% (active)
[2]
  growth: -50.6% (active)
[3]
  growth: -6.13% (active)
[4]
  growth: 63.1%
[5]
  growth: 26.2%
[6]
  growth: 18.4%
[7]
  growth: 86.1%
[8]
  growth: 52.5%
[9]
  growth: 21.9%
[10]
  growth: 17.6%

## CN1C(=O)C(=Cc2coc3ccc(Br)cc3c2=O)C(=O)N(C)C1=O
[1]
  growth: 105%
[2]
  growth: 108%
[3]
  growth: 105%
[4]
  growth: 105%
[5]
  growth: 104%
[6]
  growth: 89.3%
[7]
  growth: 93.8%
[8]
  growth: 83.4%
[9]
  growth: 101%
[10]
  growth: 103%

## COc1ccc(Cn2cc3c(c2-c2ccccc2)CCc2cnoc2-3)cc1OC
[1]
  growth: 32%
[2]
  growth: 16.5%
[3]
  growth: -11.1% (active)
[4]
  growth: 50.3%
[5]
  growth: 36.8%
[6]
  growth: 26.5%
[7]
  growth: 10.5%
[8]
  growth: 48.7%
[9]
  growth: 43.3%
[10]
  growth: 58.6%

## NC(CSC(c1ccccc1)(c1ccccc1)c1ccccc1)C(=O)NCC(=O)O (stereo not given)
[1]
  growth: 73.2%
[2]
  growth: 101%
[3]
  growth: 76.1%
[4]
  growth: 85.7%
[5]
  growth: 38.3%
[6]
  growth: 81.9%
[7]
  growth: 44.3%
[8]
  growth: 62.5%
[9]
  growth: 81.4%
[10]
  growth: 63.3%

## O=C(O)CC1Cc2ccccc2C1C(=O)O (stereo not given)
[1]
  growth: 101%
[2]
  growth: 106%
[3]
  growth: 92.4%
[4]
  growth: 95%
[5]
  growth: 103%
[6]
  growth: 94.5%
[7]
  growth: 103%
[8]
  growth: 97.3%
[9]
  growth: 91.7%
[10]
  growth: 109%

## CCCCCCCCCCCCOC(=N)N(C)C
[1]
  growth: 96.7%
[2]
  growth: 102%
[3]
  growth: 85.8%
[4]
  growth: 96.1%
[5]
  growth: 94.8%
[6]
  growth: 91.4%
[7]
  growth: 109%
[8]
  growth: 93.9%
[9]
  growth: 74.2%
[10]
  growth: 106%

## CCCC(=O)NNc1[nH]c(-c2ccc(OC)cc2)cc1C(=O)OCC
[1]
  growth: 100%
[2]
  growth: 110%
[3]
  growth: 122%
[4]
  growth: 108%
[5]
  growth: 104%
[6]
  growth: 106%
[7]
  growth: 111%
[8]
  growth: 99.6%
[9]
  growth: 103%
[10]
  growth: 120%

## [2H]c1nc(=Nc2cc(NC(=O)C=C)c(N(C)CCN(C)C)cc2OC)[nH]c(-c2cn(C([2H])([2H])[2H])c3ccccc23)c1[2H]
[1]
  growth: 1.13% (active)
[2]
  growth: -3.69% (active)
[3]
  growth: 66.9%
[4]
  growth: 55.8%
[5]
  growth: 40.9%
[6]
  growth: 50.2%
[7]
  growth: 63.5%
[8]
  growth: -10.7% (active)
[9]
  growth: 39.2%
[10]
  growth: 37.5%

## Cc1ccc(C(=O)Nc2ccc(CN3CCN(C)CC3)c(C(F)(F)F)c2)cc1C#Cc1cnc(N)c2ccc(C#N)cc12
[1]
  growth: 23.2%
[2]
  growth: 10.5%
[3]
  growth: 51.5%
[4]
  growth: 63.3%
[5]
  growth: 48.9%
[6]
  growth: 51.7%
[7]
  growth: 13.5%
[8]
  growth: 25.4%
[9]
  growth: 21%
[10]
  growth: 12.9%

## COc1ccccc1C(=O)Nc1cccc(-c2cc(=O)c3c(OC)c(OC)c(OC)cc3o2)c1
[1]
  growth: 41.5%
[2]
  growth: 24.6%
[3]
  growth: 83.2%
[4]
  growth: 36.2%
[5]
  growth: 39%
[6]
  growth: 30%
[7]
  growth: 25%
[8]
  growth: 43.1%
[9]
  growth: 35.4%
[10]
  growth: 56%

## Cc1ccc(NC(=O)CCl)cc1Cl
[1]
  growth: 80.9%
[2]
  growth: 107%
[3]
  growth: 91%
[4]
  growth: 94.5%
[5]
  growth: 80.5%
[6]
  growth: 86.8%
[7]
  growth: 87.2%
[8]
  growth: 80.5%
[9]
  growth: 6.84% (active)
[10]
  growth: 107%

## Cc1ccc(S(=O)(=O)NC(CCC(=O)Nc2ccccc2)C(=O)Nc2ccccc2)cc1 (stereo not given)
[1]
  growth: 0.514% (active)
[2]
  growth: -14.5% (active)
[3]
  growth: -24.9% (active)
[4]
  growth: -3.81% (active)
[5]
  growth: -43.8% (active)
[6]
  growth: -10.4% (active)
[7]
  growth: -65.5% (active)
[8]
  growth: -45.6% (active)
[9]
  growth: -21.6% (active)
[10]
  growth: -33.2% (active)

## CC1=NN(c2cccc(Cl)c2)C(=O)/C1=C\c1cn(-c2nc(N3CCOCC3)nc(N3CCOCC3)n2)c2ccccc12
[1]
  growth: 107%
[2]
  growth: 95.4%
[3]
  growth: 86.4%
[4]
  growth: 103%
[5]
  growth: 110%
[6]
  growth: 93%
[7]
  growth: 101%
[8]
  growth: 103%
[9]
  growth: 95.7%
[10]
  growth: 116%

## COC(=O)c1ccc2[nH]c(O)c(C(=Nc3ccc(N(C)C(=O)CN4CCN(C)CC4)cc3)c3ccc(N)cc3)c2c1
[1]
  growth: 99.4%
[2]
  growth: 42.6%
[3]
  growth: 42.5%
[4]
  growth: 83.9%
[5]
  growth: 82.2%
[6]
  growth: 83.4%
[7]
  growth: 85.2%
[8]
  growth: 110%
[9]
  growth: 74.6%
[10]
  growth: 87.1%

## Oc1ccccc1/C=N/N=C/c1c(O)ccc2ccccc12
[1]
  growth: 70.1%
[2]
  growth: 100%
[3]
  growth: 94.2%
[4]
  growth: 99.4%
[5]
  growth: 93.2%
[6]
  growth: 83.8%
[7]
  growth: 93.1%
[8]
  growth: 84.4%
[9]
  growth: 85.2%
[10]
  growth: 101%

## Cc1cc2c(-c3nc4ccccc4[nH]3)c(O)c(O)cc2c(O)c1-c1c(C)cc2c(-c3nc4ccccc4[nH]3)c(O)c(O)cc2c1O
[1]
  growth: 11.9%
[2]
  growth: 10.5%
[3]
  growth: 5.43% (active)
[4]
  growth: 7.78% (active)
[5]
  growth: -58.7% (active)
[6]
  growth: 6.02% (active)
[7]
  growth: -8.04% (active)
[8]
  growth: -16.6% (active)
[9]
  growth: -26.5% (active)
[10]
  growth: 19.8%

## CCCCCCCCCC(C)NC(=O)CCl (stereo not given)
[1]
  growth: 89.6%
[2]
  growth: 114%
[3]
  growth: 69.8%
[4]
  growth: 86.5%
[5]
  growth: 82.1%
[6]
  growth: 94.5%
[7]
  growth: 97.5%
[8]
  growth: 93.4%
[9]
  growth: 47.9%
[10]
  growth: 95.3%

## COc1ccc(Oc2[nH]n(C3=Nc4ccccc4Sc4ccccc43)c(=O)c2C#N)cc1
[1]
  growth: 101%
[2]
  growth: 113%
[3]
  growth: 121%
[4]
  growth: 101%
[5]
  growth: 107%
[6]
  growth: 82.8%
[7]
  growth: 84.8%
[8]
  growth: 69.9%
[9]
  growth: 95.3%
[10]
  growth: 108%

## BrCCCOc1ccc(Oc2ccc(OCCCBr)cc2)cc1
[1]
  growth: 93.3%
[2]
  growth: 107%
[3]
  growth: 86.6%
[4]
  growth: 92.5%
[5]
  growth: 88.1%
[6]
  growth: 101%
[7]
  growth: 97%
[8]
  growth: 94.5%
[9]
  growth: 50.5%
[10]
  growth: 99%

## CC(=O)Nc1nc(C)c(C(=O)NN)s1
[1]
  growth: 107%
[2]
  growth: 106%
[3]
  growth: 88.8%
[4]
  growth: 94.4%
[5]
  growth: 92.1%
[6]
  growth: 84.4%
[7]
  growth: 102%
[8]
  growth: 91.9%
[9]
  growth: 96.1%
[10]
  growth: 100%

## Ic1ccc(SSc2ccc(I)cc2)cc1
[1]
  growth: 99.5%
[2]
  growth: 95.3%
[3]
  growth: 88.4%
[4]
  growth: 94.6%
[5]
  growth: 67.8%
[6]
  growth: 58.5%
[7]
  growth: 90.8%
[8]
  growth: 97.8%
[9]
  growth: 0.697% (active)
[10]
  growth: 108%

## COC(=O)C(Cc1cnc[nH]1)N1CC(=O)N2[C@@H](c3ccccc3)SC[C@H]2C1=O (stereo not given in full)
[1]
  growth: 107%
[2]
  growth: 104%
[3]
  growth: 120%
[4]
  growth: 106%
[5]
  growth: 95.2%
[6]
  growth: 97.4%
[7]
  growth: 131%
[8]
  growth: 106%
[9]
  growth: 97.7%
[10]
  growth: 117%

## COc1cccc2c1n([O-])c1cccc(OC)c1[n+]2=O
[1]
  growth: 87.6%
[2]
  growth: 73.5%
[3]
  growth: 87%
[4]
  growth: 80.4%
[5]
  growth: 80%
[6]
  growth: 57.8%
[7]
  growth: 72.6%
[8]
  growth: 84.5%
[9]
  growth: 64.8%
[10]
  growth: 72.1%

## CC(=O)Nc1ccc(C(=O)/C=C/c2ccc(N(C)C)cc2)cc1
[1]
  growth: 94.1%
[2]
  growth: 91.3%
[3]
  growth: 99.7%
[4]
  growth: 109%
[5]
  growth: 93.9%
[6]
  growth: 94.6%
[7]
  growth: 98.7%
[8]
  growth: 102%
[9]
  growth: 96.1%
[10]
  growth: 108%

## O=C(OCC1CC2(Cl)C(Cl)=C(Cl)C1(Cl)C2(Cl)Cl)C1C(C(=O)OCC2CC3(Cl)C(Cl)=C(Cl)C2(Cl)C3(Cl)Cl)C2(Cl)C(Cl)=C(Cl)C1(Cl)C2(Cl)Cl (stereo not given)
[1]
  growth: 99.9%
[2]
  growth: 99.6%
[3]
  growth: 97.8%
[4]
  growth: 106%
[5]
  growth: 99.2%
[6]
  growth: 105%
[7]
  growth: 104%
[8]
  growth: 107%
[9]
  growth: 122%
[10]
  growth: 112%

## CC(=O)c1cc(Nc2cc(C)nc(N)n2)cc(C(C)=O)c1
[1]
  growth: 111%
[2]
  growth: 111%
[3]
  growth: 90.3%
[4]
  growth: 102%
[5]
  growth: 101%
[6]
  growth: 107%
[7]
  growth: 100%
[8]
  growth: 93.7%
[9]
  growth: 99.8%
[10]
  growth: 111%
